# Assay results reported in PubChem BioAssay.
# Values joined by “and” are separate entries in the source; they are usually repeats but may differ in a detail not shown here. Equal values may be shown once. Active and inactive are the calls of the source.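 Rule for the calls, unless noted: active = compounds killing one labelled cell type while sparing the other, by normalised counts and ratio limits, not self-fluorescent; inactive = the rest.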
# Assays:
# [1] = EMT-state selective cytotoxicity in co-culture – imaging, PC-3E GFP, TEM4-18 mCherry, primary screen (AID 1345086); settings: PC-3E GFP / TEM4-18 mCherry co-culture, imaging cell counts, at 1 µM; for red/green cell ratio (normalised): actives lie on both sides;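 for all read-outs here: cells exposed to compound for 72 h before imaging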;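 for red/green cell ratio (normalised): normalised mesenchymal count divided by normalised epithelial count so high means epithelial killing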
# [2] = test system: Aerobactin synthetase IucA (Klebsiella pneumoniae hvKP1); experiment: IucA enzyme inhibition, primary screen, biochemical, Spectrum library (AID 1346200; call rule not given here;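 note: 100% = wells without compound and 0% = wells lacking enzyme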); settings: malachite green pyrophosphate, A620, at 8 µM, stronger effect = lower value
# [3] = P. berghei load reduction in hepatocytes – cell-based, HepG2, luciferase luminescence, HepG2 viability, primary screen (AID 624349; in the data active = parasite load remaining mostly below about 12%, no sharp cut-off; inactive = mostly above about 10%;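 note: 100% = mean of DMSO negative control wells on the same plate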); settings: P. berghei liver stage in HepG2, luciferase luminescence, concentration not given here; parasite load remaining: stronger effect = lower value; viability: measured here: HepG2 viability without parasites
# [4] = viability loss with induced miR-34 in A549 – imaging, A549 dox-inducible miR-34, nuclei and caspase counts, primary screen (AID 1347080;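 active = compounds whose cell count with miR-34 switched on is under 0.7 times the count with it off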); settings: A549 miR-34 inducible, Hoechst nuclei count, 48 h
# [5] = counts scaled to control wells, 1 = unselective
# [6] = measured here: epithelial PC-3E GFP cell survival
# [7] = measured here: mesenchymal TEM4-18 mCherry cell survival
# [8] = measured here: relative caspase fold change +Dox/-Dox
# [9] = measured here: total cells with miR-34 induction, stronger effect = lower value
# [10] = measured here: total cells without miR-34 induction
SMILES,"red/green cell ratio (normalised) [1, 5]","normalised cell number [1, 6]","normalised cell number [1, 7]",activity remaining [2],red/green cell ratio (normalised) [1],parasite load remaining [3],viability [3],fold change ([4]; stronger effect = lower value),"fold change [4, 8]","cell count [4, 9]","cell count [4, 10]"
CC(=O)OC1CC[C@@]2(C)C(CCC3C2CC[C@]2(C)C(C4=CC(=O)OC4)C(OC(C)=O)CC32O)C1 (some centres not stated),0.21 (inactive),0.16,0.03,109% (inactive),,,,,,,
CCC(C)C(=O)O[C@@H]1C[C@@]2(C)[C@H](c3ccoc3)OC(=O)CC23OC2(C)OC34[C@H](OC(=O)C(C)C)C3(O)[C@@H](OC(=O)C5(C)OC5C)[C@@]5(C)C[C@]3(O)[C@@](C)([C@H]5CC(=O)OC)C14O2 (some centres not stated),1.06 (inactive),0.98,1.04,,,,,,,,
CC(=O)O[C@H]1C(=O)[C@@]2(C)C([C@H](OC(=O)c3ccccc3)[C@]3(O)C[C@H](O)C(C)=C1C3(C)C)[C@]1(OC(C)=O)CO[C@@H]1C[C@@H]2O (some centres not stated),,0.99,0.9,96.8% (inactive),0.91 (inactive),,,,,,
C=CCN1CC[C@]23c4c5ccc(O)c4OC2C(=O)CC[C@@]3(O)[C@H]1C5 (some centres not stated),,1.09,1.19,92.9% (inactive),1.09 (inactive),96.1% (inactive) and 54.5% (inactive),79.4% and 88.1%,0.923 (inactive),2.03,11800,12800
CC(=O)O[C@@H]1CC2C(C)(C)C(=O)C=C[C@]2(C)C2CC[C@]3(C)C(=CC(=O)O[C@H]3c3ccoc3)[C@@]21C (some centres not stated),,0.98,0.99,123% (inactive),1.01 (inactive),,,,,,
CC(C)C[C@@H](CN)CC(=O)O,,1.2,1.27,121% (inactive),1.06 (inactive),133% (inactive) and 53% (inactive),88.1% and 116%,0.933 (inactive),3.45,12300,13200
Cc1cc(OC(=O)N2CCCCC2)c(C(C)C)cc1[N+](C)(C)C,0.97 (inactive),1.16,1.13,125% (inactive),,,,,,,
CC1[C@H](C)OC(=O)CC(O)CC(O)CC(O)CCC(O)C(O)C[C@]2(O)CC(O)C(C(=O)O)C(CC(OC3O[C@H](C)[C@@H](O)[C@H](N)[C@@H]3O)/C=C/C=C/C=C/C=C/CC/C=C/C=C/[C@H](C)[C@H]1O)O2 (some centres not stated),,0.98,1.25,89.3% (inactive),1.28 (inactive),87.6% (inactive) and 108% (inactive),71.5% and 89.6%,0.841 (inactive),0.89,11200,13400
CNC(C)[C@H](O)c1ccccc1 (some centres not stated),,0.95,1.35,87.2% (inactive),1.42 (inactive),77% (inactive),74.2%,,,,
C[N+](C)(C)CC(=O)[O-],,1.09,1.39,124% (inactive),1.27 (inactive),57.1% (inactive) and 50.8% (inactive),76.9% and 89.4%,0.862 (inactive),4.05,11400,13200
C=C(C)C1Cc2c(ccc3c(=O)c4c(oc23)COc2cc(OC)c(OC)cc2-4)O1 (configuration not stated),,0.94,0.86,126% (inactive),0.91 (inactive),,,,,,
CC1(C)C(=O)C=C[C@@]2(C)C1C[C@@H](O)[C@]1(C)C2CC[C@@]2(C)[C@H](c3ccoc3)OC(=O)[C@H]3O[C@]321 (some centres not stated),,0.88,0.95,88.4% (inactive),1.08 (inactive),,,,,,
CC[C@@]1(O)C[C@H](O[C@H]2C[C@H](N(C)C)[C@H](O)[C@H](C)O2)c2c(cc3c(c2O)C(=O)c2c(O)ccc(O)c2C3=O)[C@H]1C(=O)OC,,1.07,0.9,96.8% (inactive),0.85 (inactive),,,,,,
C[C@H]1OC(O[C@H]2[C@@H](O)CC(O[C@H]3[C@@H](O)C[C@H](O[C@H]4CC[C@]5(C)C6CC[C@]7(C)[C@@H](C8=CC(=O)OC8)[C@@H](O)C[C@]7(O)[C@@H]6CC[C@@H]5C4)O[C@@H]3C)O[C@@H]2C)C[C@H](O)C1O (some centres not stated),,0.21,0.07,115% (inactive),0.34 (inactive),,,,,,
C[C@]12CCC(=O)C=C1C=CC1C2CC[C@@]2(C)C1CC[C@@]2(O)CCC(=O)O (some centres not stated),,0.95,1.17,110% (inactive),1.24 (inactive),99.8% (inactive) and 46.1% (inactive),62.7% and 93.1%,0.912 (inactive),3.05,12000,13100
N#CC(O[C@@H]1O[C@H](CO[C@@H]2O[C@H](CO)[C@@H](O)[C@H](O)[C@H]2O)[C@@H](O)[C@H](O)[C@H]1O)c1ccccc1 (some centres not stated),,0.94,0.94,123% (inactive),1 (inactive),116% (inactive),70.2%,,,,
